In the supplement of paper PMC12632987:
Whole data set: some 4,500 sequences, median “median log2 fold change of GCK-ALFA target abundance (FLAG IP / Myc IP barcode read proportion)” near 0.078, cut for the lowest 2% near -0.6. Only a selection was taken, and the lowest values are over-represented in it overall.

B1: GBRAP_74_6512 (protein)
chain: MEELLAKLKEAAEAKDVDKLVALALEIAETGDKETIEKAAEIVVAFVEANLDTLTPEELEKLSDALATLADKLMELGGDSEVVNRVAETAVALEKKLLAL
B2: GBRAP_52_5860 (protein)
chain: MVEEALEKLRKAVEAMKAGKEEEAEKILKEIVENFDEETILAAAEAFAKEMATATPEEAEAAFRTAEMLGKILEEAGFDEEVVTLIEDTIGAAVARVEAA
B3: GBRAP_139_3742 (protein)
chain: SEMEKKVEEAAKKVAELKDDPEAVADYLTETIASVDEETAEKIARAAVEVLADLPVEERLALDDLILDKLEEAGVDEDKITIVEAELNGGLARHAYAEEL
B4: GBRAP_139_3708 (protein)
chain: SALEEKVAEAKELTKETLENPEESIKKIVELLLSVSEEDLEVVVKAIAETLSEFPLDTAEELADKLLEEVKKRSKDEDKVNIVEAVLNGALARKAYEEEL
B5: GBRAP_80_6860 (protein)
chain: DEARLAAARARLKALLPEAAALIDEVVAIAKELGVPNADIADLLDALAELAEVDPELAKELLEELLEDLREEKEAGDAENALATVRGYAGEALMEAEELE
B6: GBRAP_95_7064 (protein)
chain: EEDLEIAEDLIDTAEDLVEIGLYEQAARAAKAAVEELKEIGYTGELALRAAEVLVKVAEATGNEEAAELAKEVLEEIRKAGGDEKKIEELEKRLEKALKK
B7: GBRAP_52_6171 (protein)
chain: SAEKARKMAEELLEAIKAGDEEKVKKILEEIAKNYTDEEIAAMLREVAKRVPSLSPEDQERVVEAALELEDIAVKAGHDENVLQIEVARVAAAAYDALQA
B8: GBRAP_53_6396 (protein)
chain: AEKEIKEGLKELEALIKRVKADPTLDPKEVAKEASALFKALVAAGAPEEELVKLAKELAEAVKAKGLGVEVSTALAKAAAEAGAEEVQYVFTEAAVEDLE
B9: GBRAP_160_4238 (protein)
chain: SEEIEKLREEITDEAELLLDVLLESPKSQWPAYARAFAGDIVQIVEENENVSDETEEKVAELADEMVAELVAARDASPEELAALLERFVERIVKTVEEGV
B10: GBRAP_128_3427 (protein)
chain: STAAKVAEVEALLEAMLTADAAEAAALARRIAALMLASDLETVEAMVEVILSMLPKFTAEQLEILADALREARPEFTPEKQLLVSEVEVAALNEAEEKEE
B11: GBRAP_160_4711 (protein)
chain: MEVKEKLKKYVEEEFEEAKELIKGESIEQRAIIVEGTIGEIIMELFEEEEASDELIDEVDKIGDELVETILANPDLTEEEIEELIEKAEEEIKKAIDKYV
B12: GBRAP_39_5693 (protein)
chain: EEDEENEDHVSYLQALAAKRLYETGISLEEATKEAKKILEEEAKRNPELKELLEELIKLAEEKGDEAKEVLIGVAVLIEEGEPKEEIKEHIEKAIKYFKK
B13: GBRAP_95_7034 (protein)
chain: EDDKLALESALEVAVAAAELGDEEAAARALKEALELLKKAGKVKLDPELLKETIEVIREVGVKKLPKEEVLELLELLKESAETEEVKKLAEEAIEEVKKR
B14: GBRAP_74_6536 (protein)
chain: SEEKEKVIKEINEAETIEEAIEITEKVLETDDKELARAAVQELLLKAAERKDELTLEEAERLVEVIVRAFEKNGIVVETREEAEALNTVLTKALELEEKA
B15: GBRAP_166_4984 (protein)
chain: MEEELVEELKKYLEELAEKMKEAGPEERQELVAEAAERLAEAREKGLSREKLGELVEYLLRLAREVGIPISAVEGALSILADLDEEEIDILDEAARRVAA
B16: GBRAP_128_3314 (protein)
chain: MDEERLEEAREIVERMKEADLEELAELTRRLAELLGTLTPEERDIVAEIFREGLKELSAEKLDVVADVLREVRPSLDPETANVVADLEVEALNEAVEKEE
B17: GBRAP_74_6519 (protein)
chain: EEELLAALEAAAAAGDAATAVALARRIVAEGSLEAVERAARIMVAFVERHADALSPEELEAVADALAELADELMLRGGDSEVVLAVARAAVALEERRRAL
B18: GBRAP_128_3579 (protein)
chain: SVEEVRAEVRALLEAMKTADAAEQKAIATEIATRFTTLTPEERRAAAETIEELLPELSAEQLDILADALRAARPTADPEAANLLADVEVAALNEALEKEE
B19: GBRAP_160_4226 (protein)
chain: METVEKIVKVFRDTFLEALELIEGESAEERAVILDVAVGEVILEVSEIEEATDEMEEVVDKKAEALAAALLAAADASAAERRALVDKAAAELRKELEKIE

biological target: GABARAP, O95166; experiment: median log2 fold change of GCK-ALFA target abundance (FLAG IP / Myc IP barcode read proportion) (log2 ratio); each designed protein is fused to an ALFA-tag nanobody in HEK293 cells to bring the named protein to FLAG-tagged glucokinase (GCK); Myc marks an untargeted standard; higher = target protein stabilised (more abundant); conditions: target protein: 3xFLAG-MCP-GCK-ALFA reporter; HEK293 landing pad (RPLP)
Sequence (O95166 whole entry, the tested form may be a part): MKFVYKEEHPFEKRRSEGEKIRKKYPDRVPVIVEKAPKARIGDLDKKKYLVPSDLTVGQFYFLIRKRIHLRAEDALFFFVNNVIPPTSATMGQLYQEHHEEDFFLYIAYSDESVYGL
Procedure: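 LABEL-seq trans screen in HEK293 landing-pad cells. Each de novo designed 100-aa effector handle, binding the indicated effector (E3 ligase, DUB or autophagy protein), is fused to a constant NbALFA target handle and induced with 2 ug/mL doxycycline. A FLAG-MCP-GCK-ALFA target and a Myc-MCP standard reporter were transfected, and after 48 h circRNA barcodes were recovered by anti-FLAG and anti-Myc IP and sequenced. The value is the median across barcodes (at least 3 per design) of log2(FLAG/Myc read-proportion ratio), with the two transfection replicates pooled. Negative values mean degradation and positive values mean stabilisation of the target.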

B1 and B2 are within 0.2 log units of each other in “median log2 fold change” value: 0.23 for the first, 0.165 for the second.

B3 and B4 are within 0.2 log units of each other in “median log2 fold change” value: 0.187 for the first, 0.163 for the second.

Compared with B5, B6 is higher in “median log2 fold change” value: -0.593 for the first, 0.373 for the second.

Going from B7 to B8, the “median log2 fold change” value rises from -0.631 to 0.274.

Compared with B9, B10 is higher in “median log2 fold change” value: -0.458 for the first, 0.18 for the second.

First: B11
Second: B12
The “median log2 fold change” value of the first is lower: -0.152 for the first, 0.24 for the second.

Compared with B13, B14 is lower in “median log2 fold change” value: 0.352 for the first, -0.769 for the second.

B15 and B16 are within 0.2 log units of each other in “median log2 fold change” value: 0.23 for the first, 0.162 for the second.

First: B17
Second: B18
The “median log2 fold change” value of the first is lower: -0.0734 for the first, 0.177 for the second.

With B19 the “median log2 fold change” value was -0.651.
